Screen size: about 5,500 compounds; about 2,000 (36%) were called active. Roughly 18% stayed inconclusive and do not appear here. No stated cut-off is given here; in the data, active means normalized growth mostly below about 0.91 (no sharp cut-off); inconclusive means no clear call, values can overlap the other calls; inactive means mostly above about 0.92. This is one part of the list.
Assay: chemical genetic growth profiling, strain panel (AID 1159580);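 further: tested at 20 µM; growth read once vehicle control cultures reached saturation at 30 °C; 1 = growth at the plate median or of vehicle wells; lower values mean less growth of the strain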
Conditions: growth OD
[1] = S. cerevisiae deletion strains, locus YAL013W, strain DEP1, active compounds read low
[2] = S. cerevisiae deletion strains, locus YBR229C, strain ROT2, active compounds read low
[3] = S. cerevisiae deletion strains, locus YDL101C, strain DUN1, active compounds read low
[4] = S. cerevisiae deletion strains, locus YDR150W, strain NUM1, active compounds read low
[5] = S. cerevisiae deletion strains, locus YEL061C, strain CIN8, active compounds read low
[6] = S. cerevisiae deletion strains, locus YGR078C, strain PAC10, active compounds read low
[7] = S. cerevisiae deletion strains, locus YHR030C, strain SLT2, active compounds read low
[8] = S. cerevisiae deletion strains, locus YHR087W, strain rtc3, active compounds read low
[9] = S. cerevisiae deletion strains, locus YJR043C, strain POL32, active compounds read low
[10] = S. cerevisiae deletion strains, locus YJR075W, strain HOC1, active compounds read low
[11] = S. cerevisiae deletion strains, locus YLR039C, strain RIC1, active compounds read low
[12] = S. cerevisiae deletion strains, locus YLR058C, strain SHM2 (second series), active compounds read low
[13] = S. cerevisiae deletion strains, locus YLR085C, strain ARP6, active compounds read low
[14] = S. cerevisiae deletion strains, locus YLR262C, strain YPT6, active compounds read low
[15] = S. cerevisiae deletion strains, locus YML094W, strain GIM5, active compounds read low
[16] = S. cerevisiae deletion strains, locus YMR219W, strain ESC1, active compounds read low
[17] = S. cerevisiae deletion strains, locus YMR263W, strain SAP30, active compounds read low
[18] = S. cerevisiae deletion strains, locus YMR307W, strain GAS1, active compounds read low
[19] = S. cerevisiae deletion strains, locus YNL153C, strain GIM3, active compounds read low
[20] = S. cerevisiae deletion strains, locus YNL298W, strain CLA4 (second series), active compounds read low
[21] = S. cerevisiae deletion strains, locus YNL322C, strain KRE1, active compounds read low
[22] = S. cerevisiae deletion strains, locus YNR030W, strain Alg12, active compounds read low
[23] = S. cerevisiae deletion strains, locus YPL055C, strain LGE1, active compounds read low
[24] = S. cerevisiae deletion strains, locus YPL241C, strain CIN2, active compounds read low
[25] = S. cerevisiae deletion strains, locus YPR135W, strain CTF4, active compounds read low

Measured: normalized growth

O=C(O)COCC(=O)N1CCc2c([nH]c3ccccc23)C1C(F)(F)F (configuration not stated)
active: [13] 1.33 [resistant]
inactive: [1] 1.01 | [2] 0.998 | [3] 1.02 | S. cerevisiae deletion strains, locus YDL134C, strain PPH21, active compounds read low 1.01 | [4] 0.949 | [5] 1.01 | [6] 1.03 | [7] 1.06 | [8] 1.01 | [9] 1.02 | [10] 1.06 | S. cerevisiae deletion strains, locus YKL190W, strain CNB1, active compounds read low 1.03 | [11] 1.03 | [12] 1.02 | [14] 0.998 | [15] 1.04 | [16] 1 | [17] 0.954 | [18] 1.24 | [19] 1.01 | [20] 1.05 | [21] 1.02 | [22] 1.06 | [23] 0.961 | [24] 1.07 | [25] 1.05 | S. cerevisiae strains, strain wild type, active compounds read low 1.02

Cc1ccccc1C(=O)N1CCc2c([nH]c3ccccc23)C1C(F)(F)F (configuration not stated)
active: S. cerevisiae deletion strains, locus YLR113W, strain HOG1, active compounds read low 0.799 | S. cerevisiae deletion strains, locus YPL256C, strain CLN2, active compounds read low 0.815
inactive: S. cerevisiae deletion strains, locus YAR019C, strain CDC15, active compounds read low 0.982 | S. cerevisiae deletion strains, locus YBL105C, strain PKC1, active compounds read low 0.985 | S. cerevisiae deletion strains, locus YBR135W, strain CKS1, active compounds read low 0.986 | S. cerevisiae deletion strains, locus YBR136W, strain MEC1, active compounds read low 0.968 | S. cerevisiae deletion strains, locus YBR160W, strain CDC28, active compounds read low 0.988 | S. cerevisiae deletion strains, locus YDL017W, strain CDC7, active compounds read low 0.989 | S. cerevisiae deletion strains, locus YDL028C, strain MPS1, active compounds read low 0.979 | [3] 0.978 | S. cerevisiae deletion strains, locus YDL108W, strain KIN28, active compounds read low 0.98 | S. cerevisiae deletion strains, locus YDL132W, strain cdc53, active compounds read low 0.988 | S. cerevisiae deletion strains, locus YDL214C, strain PRR2, active compounds read low 0.938 | S. cerevisiae deletion strains, locus YDR052C, strain DBF4, active compounds read low 0.989 | S. cerevisiae deletion strains, locus YDR054C, strain cdc34, active compounds read low 0.976 | S. cerevisiae deletion strains, locus YDR226W, strain ADK1, active compounds read low 0.985 | S. cerevisiae deletion strains, locus YDR477W, strain SNF1, active compounds read low 0.962 | S. cerevisiae deletion strains, locus YER123W, strain YCK3, active compounds read low 0.9 | S. cerevisiae deletion strains, locus YER133W, strain GLC7, active compounds read low 0.948 | S. cerevisiae deletion strains, locus YFL009W, strain cdc4, active compounds read low 0.979 | S. cerevisiae deletion strains, locus YFL029C, strain CAK1, active compounds read low 0.972 | S. cerevisiae deletion strains, locus YFR003C, strain YPI1, active compounds read low 0.987 | S. cerevisiae deletion strains, locus YFR019W, strain FAB1, active compounds read low 0.954 | S. cerevisiae deletion strains, locus YFR028C, strain CDC14, active compounds read low 0.978 | S. cerevisiae deletion strains, locus YGR040W, strain KSS1, active compounds read low 0.927 | S. cerevisiae deletion strains, locus YGR052W, strain FMP48, active compounds read low 0.955 | S. cerevisiae deletion strains, locus YGR092W, strain DBF2, active compounds read low 0.978 | [7] 0.881 | S. cerevisiae deletion strains, locus YHR079C, strain IRE1, active compounds read low 0.878 | S. cerevisiae deletion strains, locus YHR082C, strain KSP1, active compounds read low 0.927 | S. cerevisiae deletion strains, locus YHR205W, strain SCH9, active compounds read low 0.83 | S. cerevisiae deletion strains, locus YIL147C, strain SLN1, active compounds read low 0.976 | S. cerevisiae deletion strains, locus YJL095W, strain BCK1, active compounds read low 0.908 | S. cerevisiae deletion strains, locus YJL128C, strain PBS2, active compounds read low 0.927 | S. cerevisiae deletion strains, locus YJL157C, strain FAR1, active compounds read low 0.976 | S. cerevisiae deletion strains, locus YJR016C, strain ILV3, active compounds read low 0.989 | S. cerevisiae deletion strains, locus YJR066W, strain TOR1 (second series), active compounds read low 0.934 | S. cerevisiae deletion strains, locus YJR066W, strain TOR1, active compounds read low 0.943 | S. cerevisiae deletion strains, locus YKL048C, strain ELM1, active compounds read low 0.977 | S. cerevisiae deletion strains, locus YKL067W, strain YNK1, active compounds read low 0.95 | S. cerevisiae deletion strains, locus YKL101W, strain HSL1, active compounds read low 0.909 | S. cerevisiae deletion strains, locus YKL193C, strain SDS22, active compounds read low 0.99 | S. cerevisiae deletion strains, locus YKL203C, strain TOR2, active compounds read low 1.01 | S. cerevisiae deletion strains, locus YLR133W, strain CKI1, active compounds read low 0.929 | S. cerevisiae deletion strains, locus YLR403W, strain SFP1, active compounds read low 0.93 | S. cerevisiae deletion strains, locus YML070W, strain DAK1, active compounds read low 0.905 | S. cerevisiae deletion strains, locus YMR001C, strain CDC5, active compounds read low 0.97 | S. cerevisiae deletion strains, locus YMR205C, strain PFK2 (second series), active compounds read low 0.945 | S. cerevisiae deletion strains, locus YMR277W, strain FCP1, active compounds read low 0.991 | S. cerevisiae deletion strains, locus YNL006W, strain LST8, active compounds read low 1 | S. cerevisiae deletion strains, locus YNL020C, strain ARK1, active compounds read low 0.95 | S. cerevisiae deletion strains, locus YNL161W, strain CBK1, active compounds read low 0.996 | S. cerevisiae deletion strains, locus YNL183C, strain NPR1, active compounds read low 0.894 | S. cerevisiae deletion strains, locus YNL207W, strain RIO2, active compounds read low 0.982 | S. cerevisiae deletion strains, locus YNL222W, strain SSU72, active compounds read low 0.991 | S. cerevisiae deletion strains, locus YNL307C, strain MCK1 (second series), active compounds read low 0.936 | S. cerevisiae deletion strains, locus YOL078W, strain AVO1, active compounds read low 0.991 | S. cerevisiae deletion strains, locus YOL136C, strain PFK27, active compounds read low 0.906 | S. cerevisiae deletion strains, locus YOR061W, strain CKA2, active compounds read low 0.953 | S. cerevisiae deletion strains, locus YOR119C, strain RIO1, active compounds read low 0.985 | S. cerevisiae deletion strains, locus YOR231W, strain MKK1, active compounds read low 0.891 | S. cerevisiae deletion strains, locus YOR329C, strain SCD5, active compounds read low 0.985 | S. cerevisiae deletion strains, locus YPL031C, strain PHO85, active compounds read low 0.963 | S. cerevisiae deletion strains, locus YPL153C, strain RAD53, active compounds read low 0.943 | S. cerevisiae deletion strains, locus YPL204W, strain HRR25, active compounds read low 0.945 | S. cerevisiae deletion strains, locus YPL209C, strain IPL1, active compounds read low 0.986 | S. cerevisiae deletion strains, locus YPR025C, strain CCL1, active compounds read low 0.989 | S. cerevisiae deletion strains, locus YPR106W, strain ISR1, active compounds read low 0.965 | S. cerevisiae deletion strains, locus YPR111W, strain DBF20, active compounds read low 0.966 | S. cerevisiae deletion strains, strain NNK1, active compounds read low 0.967 | S. cerevisiae deletion strains, strain TSCII, active compounds read low 0.988

O=C(CSc1ccc(C(F)(F)F)cn1)N1CCc2c([nH]c3ccccc23)C1C(F)(F)F (configuration not stated)
inactive: [1] 1 | [2] 0.995 | S. cerevisiae deletion strains, locus YCL061C, strain MRC1, active compounds read low 1.01 | [3] 1 | [4] 1.02 | [5] 0.959 | [6] 0.984 | [7] 1.01 | [8] 0.974 | S. cerevisiae deletion strains, locus YJL187C, strain SWE1, active compounds read low 1.02 | [9] 1.01 | [10] 0.965 | [11] 0.999 | [12] 1.01 | [13] 1 | [14] 0.982 | [15] 0.997 | [16] 1.01 | [17] 1.01 | [18] 0.935 | [19] 0.998 | [20] 1.01 | [21] 0.991 | [22] 0.916 | S. cerevisiae deletion strains, locus YOL006C, strain TOP1, active compounds read low 1.08 | [23] 0.954 | [24] 0.936 | [25] 0.907

— PubChem BioAssay AID1159580 (chemical genetic matrix, 2015)
